Assay outcomes from PubChem BioAssay.
HP1b chromo inh: inhibitors of HP1-beta chromodomain binding to methylated histone tails. AID 540317. AlphaScreen HP1-beta / biotin-H3K9me3 peptide binding. 0.56% of 390,000 active. Potency, µM (series often up to 114 µM), for the others: top-dose activity change, negative = inhibition, hits mostly inhibitors. P83916; note: nearly all actives have a fitted effect of over 70% in size
Target sequence (P83916 whole entry, looked up): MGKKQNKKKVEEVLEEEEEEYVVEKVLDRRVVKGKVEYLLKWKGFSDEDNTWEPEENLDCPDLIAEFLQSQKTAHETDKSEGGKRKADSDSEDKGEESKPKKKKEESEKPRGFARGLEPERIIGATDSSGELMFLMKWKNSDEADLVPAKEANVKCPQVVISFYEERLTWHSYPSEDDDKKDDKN
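HP1-beta protein (50 nM final) preincubated 30 min at room temperature with biotinylated H3(1-18)K9me3 peptide (50 nM) in PBS pH 7.4, 0.01% Tween-20, then compound added for 30 min. AlphaScreen streptavidin donor/nickel chelate acceptor beads (10 ug/mL final), 30 min dark, luminescence read.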
G9a inh: inhibitors of human histone lysine methyltransferase G9a; Q96KQ7; G9a H3K9 monomethylation, AlphaScreen, 2 h; Potency, µM (doses to about 102 µM), for the others: top-dose activity, negative = inhibition, usual class: inhibitors; 8.8% of 350,000 active; AID 504332; note: % is set by controls: 0 for no effect and ±100 for the full control effect; nearly all actives have a fitted effect of over 75% in size
Target sequence (Q96KQ7 913-1193 limits assumed): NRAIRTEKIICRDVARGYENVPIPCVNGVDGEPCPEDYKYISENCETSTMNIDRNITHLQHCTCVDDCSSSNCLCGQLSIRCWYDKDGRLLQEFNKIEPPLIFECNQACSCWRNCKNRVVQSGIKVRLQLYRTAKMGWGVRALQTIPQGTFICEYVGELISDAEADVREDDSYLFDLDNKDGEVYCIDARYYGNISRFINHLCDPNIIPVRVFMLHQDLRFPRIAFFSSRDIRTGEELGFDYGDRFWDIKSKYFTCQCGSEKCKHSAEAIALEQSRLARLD
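G9a (20 nM) preincubated 15 min RT with compounds, then 500 nM biotinylated H3K9 peptide and 20 uM SAM added; 2 h RT reaction. Monomethyl-H3K9 product detected by AlphaScreen with anti-H3K9me1 antibody, streptavidin donor and anti-rabbit IgG acceptor beads.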
L3MBTL1 inh: inhibitors of human L3MBTL1 | 0.66% of 230,000 active | AlphaScreen L3MBTL1–H3K9me1 peptide binding | Potency, µM (titrated, usually from 57.1 µM), for inactives: at the highest dose activity, negative = inhibition, most hits filed as inhibitors | Q9Y468; note: % is set by controls: 0 for no effect and ±100 for the full control effect; nearly all actives have a fitted effect of over 60% in size
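Read-out is AlphaScreen signal from streptavidin donor and nickel chelate acceptor beads (10 ug/mL final each) bridging L3MBTL1 (50 nM) and biotinylated K9-monomethylated H3(1-15) peptide (75 nM), after 30 min compound exposure at room temperature.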
JMJD2A Tudor: blocks the human JMJD2A Tudor domain. 4.4% of 390,000 active. Potency, µM (doses to about 114 µM), for inactives: top-dose activity change, negative = inhibition, most hits filed as inhibitors. AlphaScreen JMJD2A-Tudor / H3K4me3 peptide binding. AID 504339; note: % is set by controls: 0 for no effect and ±100 for the full control effect; nearly all actives have a fitted effect of over 50% in size
BAZ2B block: inhibitors of human BAZ2B bromodomain; Q9UIF8; AlphaScreen BAZ2B-H3K14Ac peptide displacement; Potency, µM (top dose mostly 114 µM), for inactives: at the top dose activity change, negative = inhibition, most hits filed as inhibitors; 4.4% of 360,000 active; AID 504333; note: % is set by controls: 0 for no effect and ±100 for the full control effect; nearly all actives have a fitted effect of over 60% in size
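BAZ2B (50 nM) with biotin-H3(5-23)K14Ac peptide (50 nM) in PBS pH 7.4, 0.01% Tween-20, preformed 30 min, then compound 30 min at room temperature; top concentration 110uM. AlphaScreen streptavidin donor/nickel chelate acceptor beads (10 ug/mL final), 20 min dark, signal read.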
The depositor's hits bear a star; [ ] = remark or other dose. A selection: hits, their analogues and other compounds. The true share with any hit is near 11%. Calls come from the whole dose curve; as a rule, active = well fitted inhibition curve with a large enough effect; inconclusive = small, poorly fitted or top-dose-only effect; inactive = no such curve, though single readings can be large or run the other way. Potency is the fitted concentration of half-maximal effect.

Screening COC(=O)C1=C(C)N(Cc2ccco2)C(=O)/C1=C\c1ccc([N+](=O)[O-])cc1 returned HP1b chromo inh -9%, G9a inh 18µM*, L3MBTL1 inh -3%, JMJD2A Tudor inconclusive and BAZ2B block inconclusive.
`C/C=C/c1ccc(OCCCNC)c(OC)c1` gave HP1b chromo inh inconclusive, G9a inh 16µM*, JMJD2A Tudor 1.1µM* and BAZ2B block 50µM*.
For COC(=O)c1cc(S(=O)(=O)N2CCN(c3ccccc3F)CC2)c[nH]1 the results were HP1b chromo inh 57%, G9a inh 5%[59 µM], JMJD2A Tudor -25% and BAZ2B block -10%.
For O=[N+]([O-])c1cccc2ccc(/C=C/c3ccc(Cl)cc3)nc12 the results were HP1b chromo inh -31%, G9a inh 79µM*, L3MBTL1 inh -18%, JMJD2A Tudor inconclusive and BAZ2B block 57%.
C#CCOCCOCCOCCNc1nc(N2CCN(C(=O)[C@H](CCCCN)n3cc([C@@H](N)C(C)CC)nn3)CC2)nc(N2CCN(C(=O)[C@H](CCCCN)n3cc([C@@H](N)CC(C)C)nn3)CC2)n1 (stereo not given in full) was read as HP1b chromo inh 23%, G9a inh inconclusive, L3MBTL1 inh 0%, JMJD2A Tudor inconclusive and BAZ2B block 71µM*.
For COc1ccc2c(c1)O/C(=C\c1ccco1)C2=O the results were HP1b chromo inh inconclusive, JMJD2A Tudor inconclusive and BAZ2B block 14µM*.
For O=C(CN1C(=O)S/C(=C\c2ccc(F)cc2)C1=O)NCCCn1ccnc1 the results were HP1b chromo inh 42%, G9a inh 18%, JMJD2A Tudor -23% and BAZ2B block inconclusive.
Screening CC1CN(CCCOc2ccc([N+](=O)[O-])cc2)CC(C)O1 (stereo not given) returned HP1b chromo inh inconclusive, G9a inh 10µM*, L3MBTL1 inh 3%, JMJD2A Tudor 14µM* and BAZ2B block -9%.
For Cc1cc(C)c(S(=O)(=O)NCCc2cc3ccc(C)cc3[nH]c2=O)c(C)c1 the results were HP1b chromo inh 20%, G9a inh -2%[59 µM], JMJD2A Tudor -13% and BAZ2B block -2%.
COc1cccc(/C=N/n2c(COc3ccccc3)n[nH]c2=S)c1O was read as HP1b chromo inh inconclusive, G9a inh 16µM*, JMJD2A Tudor 50µM* and BAZ2B block -32%.
Screening CN1CCN(CC(C)(C)NS(=O)(=O)c2ccccc2)CC1 returned HP1b chromo inh 9%, L3MBTL1 inh 6% and JMJD2A Tudor -5%.
O=C(N=C1c2ccccc2CN1c1cccc(Cl)c1)c1cccnc1 was read as HP1b chromo inh 50%, G9a inh 50µM*, L3MBTL1 inh -5%, JMJD2A Tudor 0% and BAZ2B block -8%.
For O=C(CSc1ncccn1)N1CCN(S(=O)(=O)c2ccccc2)CC1 the results were HP1b chromo inh 46%, G9a inh inconclusive, JMJD2A Tudor -8% and BAZ2B block 4%.
Screening COC(=O)c1ccccc1-n1cc2c(c1-c1cccc(C)c1)c(=O)n(C)c(=O)n2C returned HP1b chromo inh 16%, G9a inh 7.9µM*, JMJD2A Tudor -24% and BAZ2B block -13%.
For CCOC(=O)c1c(N)sc(C(=O)OCCOC)c1C the results were HP1b chromo inh inconclusive, G9a inh 11µM*, L3MBTL1 inh -25%, JMJD2A Tudor -22%[57.1 µM] and BAZ2B block -20%.
COc1cc(/C=N\NC(=O)c2ccc(-c3ccccc3)cc2)cc(OC)c1OC(C)=O was read as HP1b chromo inh 21%, JMJD2A Tudor -16% and BAZ2B block -9%.
Screening Cc1cccc(CN2CCCC(C(=O)c3ccc4c5c(cccc35)CC4)C2)n1 (stereo not given) returned HP1b chromo inh 10%, G9a inh inconclusive, L3MBTL1 inh inconclusive, JMJD2A Tudor inconclusive and BAZ2B block inconclusive.
CCOC(=O)C1=C(C)N=c2s/c(=C/c3ccccc3)c(=O)n2C1c1ccc(OC)c(OC)c1 (stereo not given) was read as HP1b chromo inh 20%, G9a inh -2%[59 µM], L3MBTL1 inh 4%, JMJD2A Tudor -2% and BAZ2B block 9%.
COc1ccccc1N=Nc1[nH]c2ccc(C)cc2c1O was read as HP1b chromo inh -1%, G9a inh 11µM*, L3MBTL1 inh -10%, JMJD2A Tudor inconclusive and BAZ2B block 50µM*.
CC(=O)c1c(C)[nH]c(C(=O)OCC(=O)Nc2cccc(S(=O)(=O)N(C)C)c2)c1C was read as HP1b chromo inh 49%, G9a inh 2%[59 µM], L3MBTL1 inh 0%, JMJD2A Tudor -23% and BAZ2B block 50µM*.
